Source: PubChem BioAssay AID1159580 (chemical genetic matrix, 2015)
Hit rate of the full screen: of about 5,500 compounds, about 2,000 (36%) were called active. Another 18% or so got no clear call; they are omitted. Rule as the data show it: active = normalized growth mostly below about 0.91 (no sharp cut-off); inconclusive = no clear call, values can overlap the other calls; inactive = mostly above about 0.92. The list shows a part of the results.

Assay: chemical genetic growth profiling, strain panel (AID 1159580);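 also: tested at 20 µM; growth read once vehicle control cultures reached saturation at 30 °C; 1 = growth at the plate median or of vehicle wells; lower values mean less growth of the strain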
Settings: growth OD

Measured: normalized growth

N#CC(c1ccccc1)N1CCCCC1 (stereo not drawn)
inactive: S. cerevisiae deletion strains, locus YAL013W, strain DEP1, active compounds read low 1.04 | S. cerevisiae deletion strains, locus YBR229C, strain ROT2, active compounds read low 0.995 | S. cerevisiae deletion strains, locus YDL101C, strain DUN1, active compounds read low 1 | S. cerevisiae deletion strains, locus YDL134C, strain PPH21, active compounds read low 0.99 | S. cerevisiae deletion strains, locus YDR150W, strain NUM1, active compounds read low 0.964 | S. cerevisiae deletion strains, locus YEL061C, strain CIN8, active compounds read low 1.02 | S. cerevisiae deletion strains, locus YGR078C, strain PAC10, active compounds read low 1 | S. cerevisiae deletion strains, locus YHR030C, strain SLT2, active compounds read low 1.04 | S. cerevisiae deletion strains, locus YHR087W, strain rtc3, active compounds read low 0.995 | S. cerevisiae deletion strains, locus YJR043C, strain POL32, active compounds read low 0.994 | S. cerevisiae deletion strains, locus YJR075W, strain HOC1, active compounds read low 0.984 | S. cerevisiae deletion strains, locus YKL190W, strain CNB1, active compounds read low 0.99 | S. cerevisiae deletion strains, locus YLR039C, strain RIC1, active compounds read low 0.969 | S. cerevisiae deletion strains, locus YLR058C, strain SHM2 (second series), active compounds read low 0.987 | S. cerevisiae deletion strains, locus YLR085C, strain ARP6, active compounds read low 1.02 | S. cerevisiae deletion strains, locus YLR262C, strain YPT6, active compounds read low 1.02 | S. cerevisiae deletion strains, locus YML094W, strain GIM5, active compounds read low 1.02 | S. cerevisiae deletion strains, locus YMR219W, strain ESC1, active compounds read low 1.01 | S. cerevisiae deletion strains, locus YMR263W, strain SAP30, active compounds read low 1.01 | S. cerevisiae deletion strains, locus YMR307W, strain GAS1, active compounds read low 0.928 | S. cerevisiae deletion strains, locus YNL153C, strain GIM3, active compounds read low 1 | S. cerevisiae deletion strains, locus YNL298W, strain CLA4 (second series), active compounds read low 0.985 | S. cerevisiae deletion strains, locus YNL322C, strain KRE1, active compounds read low 1.01 | S. cerevisiae deletion strains, locus YNR030W, strain Alg12, active compounds read low 1 | S. cerevisiae deletion strains, locus YPL055C, strain LGE1, active compounds read low 1.03 | S. cerevisiae deletion strains, locus YPL241C, strain CIN2, active compounds read low 0.975 | S. cerevisiae deletion strains, locus YPR135W, strain CTF4, active compounds read low 1.19 | S. cerevisiae strains, strain wild type, active compounds read low 0.985
